Measured values as given in the supplement of paper PMC3334620.
Over roughly 33,000 sequences, “E-score (-0.5 to 0.5)” has its median near -0.0034; the highest 2% begin near 0.25. The full list was thinned out, with the highest values kept by preference.

Molecular target: T1, Yap3 (UniProt P38749)
T1 sequence: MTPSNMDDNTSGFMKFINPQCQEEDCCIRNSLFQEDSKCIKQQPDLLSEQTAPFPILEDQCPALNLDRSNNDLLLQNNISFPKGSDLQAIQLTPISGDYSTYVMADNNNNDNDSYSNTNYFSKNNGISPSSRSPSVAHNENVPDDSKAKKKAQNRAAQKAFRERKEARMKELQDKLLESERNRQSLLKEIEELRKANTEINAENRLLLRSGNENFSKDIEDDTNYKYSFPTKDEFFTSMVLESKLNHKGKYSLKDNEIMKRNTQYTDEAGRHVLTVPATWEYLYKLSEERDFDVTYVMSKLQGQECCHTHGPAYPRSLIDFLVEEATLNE
Test: PBM E-score (8-mer binding enrichment) (E-score (-0.5 to 0.5)); higher = stronger / more preferred TF binding
Details: protein concentration: 100 nM; construct: GST-full length
Experimental: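 Universal 'all 10-mer' protein binding microarrays (Agilent AMADID 015681) probed with GST-tagged S. cerevisiae TFs (full-length or DBD) made by in vitro transcription/translation (PURExpress), about 100-200 nM. Bound TF was detected with fluorescent anti-GST. Each ungapped 8-mer (which stands for itself and its reverse complement) is scored by the PBM enrichment score (E-score), a modified Wilcoxon-Mann-Whitney statistic from -0.5 to +0.5, computed with the Universal PBM Analysis Suite. Scale: above 0.35 generally sequence-specific binding.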

| Sequence | PBM E-score |
| --- | --- |
| GAAATGAC | 0.259 |
| GAGCGACA | 0.0223 |
| CCCAAAGG | -0.2 |
| AGTGGAAC | -0.0961 |
| GCGCTCAA | -0.131 |
| GCTGAAAC | -0.0804 |
| ATCATAAA | 0.193 |
| GTTATTAA | 0.262 |
| GCGTTGCA | -0.112 |
| AATTTTTA | 0.252 |
| ACGTAATA | 0.44 |
| ACAAAAAA | 0.234 |
| CGCTACTC | -0.112 |
| AGATCTAC | 0.0426 |
| CGTAATTA | 0.335 |
| ATCGTATG | 0.0469 |
| ATGTAATG | 0.151 |
| AATAATGG | 0.329 |
| CTTATTAA | 0.339 |
| TTAATTAA | 0.0675 |
| AATTTCCG | 0.237 |
| ACAGACGC | -0.168 |
| ATGGTAAT | 0.128 |
| TATTGACA | 0.0463 |
| GTTAGTCA | 0.33 |

| Sequence | PBM E-score |
| --- | --- |
| GGACCGGA | -0.112 |
| ATTGGTAA | 0.304 |
| AGATTATG | 0.129 |
| TCTTGTAA | 0.118 |
| GTATGAAA | 0.29 |
| GTGAGGCA | 0.0355 |
| CACATGTA | 0.109 |
| CCGCATGC | -0.00346 |
| ACCGCAAA | 0.109 |
| CAAATGGA | -0.0854 |
| ATGAATTG | 0.208 |
| CTATAAAA | 0.0227 |
| ATGAATGG | 0.268 |
| AATTTATC | 0.325 |
| CTTAATAA | 0.275 |
| CTTTGTCA | 0.15 |
| CTAAAGAA | 0.0205 |
| TCGGATAA | 0.143 |
| ATTACGGC | 0.241 |
| AGTGCCTC | -0.229 |
| CACTAACA | 0.162 |
| AATGCGCG | 0.178 |
| ACTTGTCT | -0.0439 |
| CATTCAAC | -0.065 |
| CGTAATAC | 0.318 |

| Sequence | PBM E-score |
| --- | --- |
| CTTAGTCC | -0.0515 |
| ATGGTTAA | 0.0266 |
| CACCAGAG | -0.215 |
| ACATGTTG | 0.13 |
| GATACTGA | 0.0116 |
| CGAGCCAC | -0.228 |
| ATTACGTG | 0.397 |
| ACCTGCTG | 0.0821 |
| GTGTGTTA | 0.259 |
| AGACTATC | 0.0563 |
| GATAAAAC | 0.219 |
| CACGGATG | -0.164 |
| CATATCAG | 0.064 |
| TAAAAATA | 0.26 |
| CTATATAG | 0.121 |
| ATTATGTG | 0.291 |
| AAAATTAA | 0.138 |
| CAGACAAA | 0.126 |
| ATTTTCAC | 0.174 |
| AATGAGAG | -0.0586 |
| GTTCACAA | 0.043 |
| GGAGCAAA | 0.016 |
| GATCTTGA | 0.0634 |
| CTCCGTGA | -0.0971 |
| AATTTGAT | 0.0887 |

| Sequence | PBM E-score |
| --- | --- |
| CTCTATCC | -0.00886 |
| ATATACAA | 0.322 |
| AATCGACA | 0.258 |
| CAATCAAA | 0.0584 |
| GTTGGCTA | 0.12 |
| GCAAATTA | 0.262 |
| AAAACTAG | 0.021 |
| ATTACGGG | 0.0809 |
| ATTATAAT | 0.319 |
| ATATTAGA | 0.175 |
| CAACATTG | 0.115 |
| TATCTCAA | 0.256 |
| CGTCTGAA | -0.104 |
| ACGTATTA | 0.282 |
| TAATACTA | 0.367 |
| CATGACAA | 0.143 |
| ACAATTAC | 0.203 |
| ATTTCGAA | 0.261 |
| GTATATCA | 0.0881 |
| CGAGATAA | 0.29 |
| AAATTTAC | 0.219 |
| GTAAAGTA | 0.251 |
| AATTGGTA | 0.158 |
| AATTTGCG | 0.0563 |
| CCAATTAG | 0.177 |

| Sequence | PBM E-score |
| --- | --- |
| GCTGGCTA | -0.196 |
| CTTGAAAA | 0.161 |
| GTGATTTA | 0.261 |
| GATATTCC | 0.12 |
| ACAGACAC | -0.0498 |
| AGTAACTG | 0.0876 |
| ATGTATTA | 0.178 |
| AAAGAGCA | 0.132 |
| CTTTGACC | 0.0628 |
| GGCCCAAA | -0.0982 |
| TATAATCA | 0.265 |
| CCAGCACG | -0.128 |
| CAATTGGC | 0.179 |
| CAGTAGCA | -0.0517 |
| CTAATCAC | 0.271 |
| ATTAGTCA | 0.42 |
| AGTAATGC | 0.13 |
| GAAATACA | 0.0912 |
| CATTATCA | 0.161 |
| TCGTCGAA | 0.0355 |
| CTCAGTTA | -0.0635 |
| ATTTGACG | 0.138 |
| GAATAGAA | 0.125 |
| CAGGTGCG | 0.015 |
| GTAATCTA | 0.319 |

| Sequence | PBM E-score |
| --- | --- |
| AAGGGTGA | -0.0745 |
| ACCGCTGG | -0.16 |
| ATATTATG | 0.399 |
| AATGCAGT | 0.0696 |
| CGAGGCGC | -0.0513 |
| ATAAAAAG | 0.261 |
| CGACCCAG | -0.23 |
| GCAGTGTA | 0.0324 |
| CTATTAAC | 0.188 |
| ATTTGTAG | 0.117 |
| AGTTAGTA | 0.195 |
| ATGTAACA | 0.256 |
| CTCCAGGC | -0.0968 |
| GTTTTATA | 0.139 |
| ACTTGCTA | -0.0697 |
| GTTAATAA | 0.223 |
| AAATCCTT | -0.0476 |
| GCAGAGAC | -0.322 |
| GTTGGTAA | 0.149 |
| AGCGCACG | -0.0432 |
| ACGTAATG | 0.354 |
| AAATGGAA | 0.0788 |
| GCTGCATA | 0.0463 |
| AAGTTATT | 0.174 |
| AAGAAGGG | -0.0033 |

| Sequence | PBM E-score |
| --- | --- |
| AGCAGAGA | -0.0117 |
| ATGATTAG | 0.124 |
| ATAGGTTA | 0.0929 |
| CCATTTGA | -0.0292 |
| CTAATTAG | 0.347 |
| ATAAGAAA | 0.207 |
| CGACCCCA | -0.16 |
| GAACTCTC | -0.0889 |
| ACTAGTTC | 0.0926 |
| AGAATGCG | 0.0426 |
| ACGTCTCT | -0.138 |
| GGAGCGCA | -0.261 |
| TATAATGA | 0.136 |
| GGCGCTGA | -0.124 |
| CAATTATG | 0.214 |
| ACAAATTA | 0.242 |
| AGGTGCCG | -0.101 |
| CCGCGCGG | 0.293 |
| CTACCATA | 0.152 |
| AAGAGATT | 0.0728 |
| ACTAGTTG | -0.0214 |
| GCGTCTCC | -0.0737 |
